Measured values: PubChem BioAssay AID371 (SRMLSC, 2006)
Hit rate of the full screen: of about 3,300 compounds, about 280 (8.5%) were called active. Shown is part of a subset that was picked to be rich in actives. Unmarked numbers belong to inactive results.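 The calls were made as follows: active = mean growth inhibition over the two runs of 50% or more; inactive = mean growth inhibition under 50%.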

Experiment: A549 NSCLC cell proliferation inhibitors – ATP luminescence, human non-small cell lung line, primary screen (AID 371);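 also: compound exposure lasted 72 h before the ATP read; 0% = untreated cell signal and 100% = no luminescence left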
Conditions: at 10 µM, stronger effect = higher value
For `COc1cccc(-n2c(O)c(C=NCCN3CCOCC3)c(=O)[nH]c2=O)c1`, the growth inhibition was -0.53%.
With `CCOC(=O)[C@]1(C#N)[C@@H]2C=CC(C(C)=O)=CN2[C@@H](C(N)=O)[C@@H]1c1ccsc1` the growth inhibition was 3.86%.
With `CCN(CC)CCN=C(C)c1c(O)n(-c2ccccc2OC)c(=O)[nH]c1=O` the growth inhibition was -2.11%.
Compound `CC1(C)CC(n2[nH]c(=O)c3c2NC(=O)CSC3c2ccccc2)CCO1` (stereo not given) has a growth inhibition of 3.92%.
For `CC(=O)OC1N=C(c2ccccc2)c2ccccc2NC1=O` (stereo not given), the growth inhibition was -5.27%.
`COc1ccc2c(c1)c(C(=O)O)c(C)n2CC(C)C` gave a growth inhibition of -2.88%.
With `COC(=O)C(O)(c1c[nH]c2ccccc12)C(F)(F)F` (stereo not given) the growth inhibition was 0.63%.
`Nc1ncc(P(=S)(N2CCOCC2)N2CCOCC2)s1` showed a growth inhibition of 0.52%.
In the case of `CCCCc1nc(N2CCNCC2)c(C#N)c2c1CSC(C)(C)C2`, the growth inhibition is reported as 92% (active).
In the case of `CN1C[C@H](CNC(=O)OCc2ccccc2)C[C@@H]2c3cccc4c3c(cn4C)C[C@H]21`, the growth inhibition is reported as 94.7% (active).
With `CCCCCCn1c(O)c(C=NCCCn2ccnc2)c(=O)[nH]c1=O` the growth inhibition was 7.84%.
With `O=c1[nH]c2ccccc2n1CCCN1CCC(n2c(=O)[nH]c3cc(Cl)ccc32)CC1` the growth inhibition was 6%.
Compound `O=C(CN1CCN(CCO)CC1)Nc1ccc(Cl)cc1C(=O)c1ccccc1` has a growth inhibition of 13.2%.
With `O=c1[nH]c2ccccc2n1C1CCN(CCCC(c2ccc(F)cc2)c2ccc(F)cc2)CC1` the growth inhibition was 93% (active).
In the case of `CC1=NOC2(C)Nc3ncnn3C(c3ccccc3)C12` (stereo not given), the growth inhibition is reported as 6.33%.
`CCN(CC)c1ccc(N=Cc2c(O)n(-c3cc(OC)ccc3OC)c(=O)[nH]c2=O)cc1` showed a growth inhibition of 26.8%.
Work on `C=CCOC(=O)C1=C(C)OC(N)=C(C#N)C12C(=O)N(CN1CCOCC1)c1ccccc12` (stereo not given) yielded a growth inhibition of 0.76%.
With `O=c1[nH]c(=O)n(-c2cccc3ccccc23)c(O)c1C=NCCCn1ccnc1` the growth inhibition was -5.79%.
In the case of `CC[C@@H](CO)NC(=O)[C@@H]1C=C2c3cccc4c3c(cn4C)C[C@H]2N(C)C1`, the growth inhibition is reported as 4.84%.
With `CCc1nc(N2CCNCC2)c(C#N)c2c1CSC(C)(C)C2` the growth inhibition was 49.5%.
